The target in test [1] is Estrogen receptor beta (Homo sapiens) (UniProt Q92731). In words: OT_ER_ERbERb_1440: Odyssey Thera (OT) 24-hour HEK293T Protein-Complementation Assay for Estrogen Receptor-beta/-beta Homodimer (AID 2283380).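 Note: fluorescence gain from ER beta LBD homodimer complementation read by laser scanning cytometry; scored as signal increase over DMSO baseline for both agonists and antagonists.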 A digest of the protocol:
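Fluorescence increase, nuclear for agonists or whole-cell for antagonists, relative to DMSO vehicle, quantified by laser scanning cytometer after fixation and Draq5 staining. Readout from 24 h treatment of HEK293T cells carrying complementation-paired ER beta LBD (aa 310-547).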

In test [2] the target is Retinoic acid receptor RXR-alpha (Homo sapiens) (UniProt P19793). In words: OT_NURR1_NURR1RXRa_0480: Odyssey Thera (OT) 8-hour HEK293T Protein Complementation Assay for Nurr1/retinoid X receptor (RXR) (AID 2283385). Summed up: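 Interaction of bait and prey reconstitutes a functional reporter, whose fluorescence was measured in HEK293T cells dosed with compound for 8 hours. Signal gain relative to DMSO defined the single endpoint.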
Sequence of Retinoic acid receptor RXR-alpha (Homo sapiens) (P19793 whole entry, looked up, the tested form may be a part): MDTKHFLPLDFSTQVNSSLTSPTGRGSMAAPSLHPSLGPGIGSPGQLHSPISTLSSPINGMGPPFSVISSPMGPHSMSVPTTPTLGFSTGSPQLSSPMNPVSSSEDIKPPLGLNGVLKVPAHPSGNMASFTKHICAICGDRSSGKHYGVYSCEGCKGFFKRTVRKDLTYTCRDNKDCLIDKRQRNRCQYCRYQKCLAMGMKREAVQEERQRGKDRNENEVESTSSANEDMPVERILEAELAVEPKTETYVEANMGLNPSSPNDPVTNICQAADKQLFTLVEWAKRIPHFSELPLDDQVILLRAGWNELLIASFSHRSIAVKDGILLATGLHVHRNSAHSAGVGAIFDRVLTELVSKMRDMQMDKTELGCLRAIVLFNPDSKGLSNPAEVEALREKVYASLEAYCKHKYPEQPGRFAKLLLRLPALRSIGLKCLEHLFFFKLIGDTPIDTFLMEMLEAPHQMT

Test [3] deals with Peroxisome proliferator-activated receptor gamma (Homo sapiens) (UniProt P37231). In words: OT_PPARg_PPARgSRC1_0480: Odyssey Thera (OT) 8-hour Protein-Complementation Assay for Peroxisome Proliferator-activated Receptor Gamma / SRC-1 Co-activator (AID 2283387).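 Note: nuclear to cytoplasmic split Venus YFP fluorescence ratio reporting PPARg SRC-1 interaction.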 Summed up:
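Protein-fragment complementation in HEK293T: Venus YFP halves (residues 1-158, 159-239, mutated to IFP1/IFP2) fused to PPARg/SRC-1. 8 h exposure; N/C ratio at 488 nm; DMSO negative control.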

Test [4] addresses Bile acid receptor (Homo sapiens) (UniProt Q96RI1). In words: OT_FXR_FXRSRC1_0480: Odyssey Thera (OT) 8-hour HEK293T Protein-Complementation Assay for Farnesoid X receptor/SRC-1 Co-activator (AID 2283383). A digest of the protocol: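 PCA, HEK293T, 8 h compound exposure; FXR–SRC-1 binding reconstitutes split reporter; fluorescence intensity; positive-direction fit vs DMSO.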
Test [5] concerns the target Retinoic acid receptor RXR-alpha (Homo sapiens) (UniProt P19793). In words: OT_NURR1_NURR1RXRa_1440: Odyssey Thera (OT) 24-hour HEK293T Protein Complementation Assay for Nurr1/retinoid X receptor (RXR) (AID 2283386). A digest of the protocol:
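Steps: fragment-tagged Nurr1 and RXRα expressed in HEK293T; compounds added; after 24 h, complemented reporter quantified by fluorescence intensity; signal increase over DMSO fitted as the single endpoint.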

The target of test [6] is Estrogen receptor (Homo sapiens) (UniProt P03372). In words: OT_ERa_GFPERaERE_0480: Odyssey Thera (OT) 8-hour HeLa Transcription Induction Assay for Estrogen Receptor (AID 2283381; active = hit-call score of the fitted dose curve at least 0.9, where 1 is the maximum; inactive = score below 0.9). Summed up: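 Human cervical HeLa cells were treated for 8 hours, after which ERE-driven GFP induction was measured by fluorescence microscopy; increases over DMSO baseline defined activity.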
Sequence of Estrogen receptor (Homo sapiens) (P03372 whole entry, looked up): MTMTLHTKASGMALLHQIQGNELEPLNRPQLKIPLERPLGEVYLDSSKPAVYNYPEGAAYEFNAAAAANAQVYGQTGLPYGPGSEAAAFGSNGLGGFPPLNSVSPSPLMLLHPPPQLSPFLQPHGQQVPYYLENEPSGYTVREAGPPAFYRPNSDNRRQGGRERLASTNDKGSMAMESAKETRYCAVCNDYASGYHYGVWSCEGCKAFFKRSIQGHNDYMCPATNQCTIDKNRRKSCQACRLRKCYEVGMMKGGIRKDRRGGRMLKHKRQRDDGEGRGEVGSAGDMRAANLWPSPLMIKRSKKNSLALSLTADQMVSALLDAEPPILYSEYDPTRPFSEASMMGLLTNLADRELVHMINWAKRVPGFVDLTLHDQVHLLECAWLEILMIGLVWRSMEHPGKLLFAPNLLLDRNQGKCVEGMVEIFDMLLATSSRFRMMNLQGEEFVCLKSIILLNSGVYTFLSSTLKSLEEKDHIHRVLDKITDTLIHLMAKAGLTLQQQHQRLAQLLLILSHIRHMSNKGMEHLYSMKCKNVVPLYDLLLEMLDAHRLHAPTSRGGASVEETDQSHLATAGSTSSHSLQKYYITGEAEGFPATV

Test [7] has the same target. In words: OT_ERa_GFPERaERE_0120: Odyssey Thera (OT) 2-hour HeLa Transcription Induction Assay for Estrogen Receptor (AID 2283382). Summed up: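 Cells (human cervical HeLa) receive compound, incubate 2 hours, then are imaged for fluorescent reporter induction. Images are quantified by high content analysis, and activity is fitted as gain of signal against DMSO.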

“And” between values parts separate entries of the source, which are not always exact repeats. Identical values can stand only once. Records with an inconclusive call do not appear. The source made the active and inactive calls. Rule for the calls, unless noted: active = hit-call score of the fitted dose curve at least 0.9, where 1 is the maximum; inconclusive = response in the unintended direction; inactive = score below 0.9.

Sequence of Peroxisome proliferator-activated receptor gamma (Homo sapiens) (P37231 whole entry, looked up, the tested form may be a part): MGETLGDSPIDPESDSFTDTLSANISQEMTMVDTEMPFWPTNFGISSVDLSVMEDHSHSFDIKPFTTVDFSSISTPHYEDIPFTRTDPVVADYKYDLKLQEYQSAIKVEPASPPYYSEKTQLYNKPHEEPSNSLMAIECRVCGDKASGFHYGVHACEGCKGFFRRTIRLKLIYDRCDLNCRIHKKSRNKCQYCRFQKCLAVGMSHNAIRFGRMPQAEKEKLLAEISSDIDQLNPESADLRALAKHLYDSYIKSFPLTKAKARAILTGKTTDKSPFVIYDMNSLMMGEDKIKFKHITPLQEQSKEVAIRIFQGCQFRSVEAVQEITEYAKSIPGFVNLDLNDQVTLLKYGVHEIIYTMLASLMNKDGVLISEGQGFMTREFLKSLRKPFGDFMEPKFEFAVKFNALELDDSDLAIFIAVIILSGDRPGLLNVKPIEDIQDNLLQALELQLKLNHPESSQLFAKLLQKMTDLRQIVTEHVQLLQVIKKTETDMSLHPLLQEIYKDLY
Sequence of Bile acid receptor (Homo sapiens) (Q96RI1 whole entry, looked up): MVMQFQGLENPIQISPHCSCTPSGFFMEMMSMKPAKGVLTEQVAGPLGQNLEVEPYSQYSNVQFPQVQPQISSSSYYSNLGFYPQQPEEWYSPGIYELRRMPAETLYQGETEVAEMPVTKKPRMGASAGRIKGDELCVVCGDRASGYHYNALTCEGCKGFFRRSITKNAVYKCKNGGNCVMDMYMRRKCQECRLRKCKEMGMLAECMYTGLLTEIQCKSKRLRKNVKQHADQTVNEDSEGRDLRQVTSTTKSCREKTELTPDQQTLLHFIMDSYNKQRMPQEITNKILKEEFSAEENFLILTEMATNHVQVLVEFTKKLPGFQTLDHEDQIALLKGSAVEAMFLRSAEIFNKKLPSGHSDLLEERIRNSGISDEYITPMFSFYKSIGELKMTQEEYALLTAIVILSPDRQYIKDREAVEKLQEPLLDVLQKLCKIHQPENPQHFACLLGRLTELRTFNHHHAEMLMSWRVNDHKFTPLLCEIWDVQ
Sequence of Estrogen receptor beta (Homo sapiens) (Q92731 whole entry, looked up, the tested form may be a part): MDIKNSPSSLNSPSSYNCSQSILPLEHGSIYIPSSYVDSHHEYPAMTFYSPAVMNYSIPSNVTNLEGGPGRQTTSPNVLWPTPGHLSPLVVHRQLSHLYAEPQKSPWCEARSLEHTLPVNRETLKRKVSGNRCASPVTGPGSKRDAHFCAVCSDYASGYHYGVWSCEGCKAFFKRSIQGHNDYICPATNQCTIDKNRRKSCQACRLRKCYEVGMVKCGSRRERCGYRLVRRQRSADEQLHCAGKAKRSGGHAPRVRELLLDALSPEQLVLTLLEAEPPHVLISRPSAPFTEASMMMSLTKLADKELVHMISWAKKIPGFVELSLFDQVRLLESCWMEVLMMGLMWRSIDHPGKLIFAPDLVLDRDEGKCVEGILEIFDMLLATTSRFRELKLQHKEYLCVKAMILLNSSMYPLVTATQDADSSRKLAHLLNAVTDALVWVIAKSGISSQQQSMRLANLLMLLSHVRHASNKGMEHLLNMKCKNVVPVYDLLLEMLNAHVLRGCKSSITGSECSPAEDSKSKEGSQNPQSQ

`CO[C@@H]1COCC[C@@H]1N[C@@H]1CC[C@@](C(=O)N2CCc3ncc(C(F)(F)F)cc3C2)(C(C)C)C1`: the molecule was called inactive in test [1], in test [2] and in test [3].
`CC(=O)S[C@H](C(=O)N[C@H]1Cc2ccccc2[C@H]2CCC[C@@H](C(=O)O)N2C1=O)C(C)C`: the molecule was classed as inactive in test [4], in test [2], in test [5] and in test [3].
Turning to `O=C(O)c1cccnc1`, the outcome in test [1] and in test [3] was inactive.
Consider `O=C1c2c(O)cccc2Cc2cccc(O)c21`, for which the molecule was classed as inactive in test [4], in test [2], in test [5] and in test [3].
Regarding `Cc1occc(=O)c1O`, the call in test [5] and in test [3] was inactive.
Take `CC(=O)CC(c1ccccc1)c1c(O)c2ccccc2oc1=O` (stereo not given): the molecule was called inactive in test [2] and in test [5].
Turning to `Nc1nc(Cl)nc2c1ncn2[C@H]1C[C@H](O)[C@@H](CO)O1`, the AC50 in test [4] is 15.2 µM (active); in test [2], 50 µM (active) and 41.2 µM (active); in test [5], 46.7 µM (active) and 44.1 µM (active).
`CC(C)COC(=O)CCCCC(=O)OCC(C)C`: the result in test [4], in test [2], in test [5] and in test [3] was inactive.
As for `COC(=O)CCCC(=O)OC`, the call in test [2] and in test [5] was inactive.
Turning to `CC(=O)O[C@]1(C(C)=O)CC[C@H]2[C@@H]3C=C(Cl)C4=CC(=O)[C@@H]5C[C@@H]5[C@]4(C)[C@H]3CC[C@@]21C`, the outcome in test [1] and in test [3] was inactive. The AC50 in test [2] is 28 µM (active); in test [5], 82.6 µM (active).
For the molecule `N[C@@H](Cc1c[nH]c2ccccc12)C(=O)O`, the result in test [1], in test [2], in test [5] and in test [3] was inactive.
Regarding `CCCC(=O)O`, the molecule was classed as inactive in test [2], in test [5] and in test [3].
Consider `CN(C)CCCN1c2ccccc2Sc2ccc(Cl)cc21`, for which the molecule was classed as inactive in test [1] and in test [3].
For the molecule `Cn1cnc2c1c(=O)[nH]c(=O)n2C`, the result in test [4], in test [2], in test [5] and in test [3] was inactive.
`c1ccc2occc2c1`: the outcome in test [6], in test [7], in test [2] and in test [3] was inactive.
For `O=C(O)c1[nH]n(-c2ccc(S(=O)(=O)O)cc2)c(=O)c1N=Nc1ccc(S(=O)(=O)O)cc1`, the molecule was classed as inactive in test [6], in test [7], in test [2], in test [5] and in test [3].
As for `CCCCOC(=O)CCCCC(=O)OCCCC`, the molecule was classed as inactive in test [1], in test [5] and in test [3].
Regarding `C/C=C/c1ccc(OC)cc1`, the molecule was called inactive in test [1], in test [2] and in test [3].
As for `O=C1NC(=O)C(c2ccccc2)(c2ccccc2)N1`, the result in test [2], in test [5] and in test [3] was inactive.
Consider `CC(N)=O`, for which the call in test [1], in test [5] and in test [3] was inactive.
For `CC(C)c1cccc(C(C)C)c1`, the call in test [6], in test [7], in test [4], in test [2], in test [5] and in test [3] was inactive.
Consider `CCCC[C@H]1CN(CC2CCOCC2)C(=O)OC12CCN(C1(C)CCN(C(=O)c3c(C)ncnc3C)CC1)CC2`, for which the result in test [5] and in test [3] was inactive.
As to `C/C=C/C=C/C(=O)O`, the result in test [1], in test [5] and in test [3] was inactive.
On to `O=C1O[C@H]([C@H](O)CO)C(O)=C1O`, for which the call in test [1], in test [2], in test [5] and in test [3] was inactive.
As to `COC(=O)CCC(=O)OC`, the call in test [6], in test [7], in test [4], in test [2], in test [5] and in test [3] was inactive.

What is called AC50 is the concentration at which the activity in the assay is half-maximal.

Source of the values: PubChem BioAssay (EPA / NIEHS).
